Data: the supplement of paper PMC11732987, “Enantioselective OTUD7B fragment discovery through chemoproteomics screening and high-throughput optimisation” (Communications Chemistry, 2025)

Columns and labels:
Assay in all cases: log2 ratio of Biotin-Ahx-Ub-VS probe labelling (fragment/DMSO); higher = less target engagement (more negative = stronger competition), active = hit call of the paper (q ≤ 0.05, log2 ratio ≤ -1)
Conditions in all cases: compound concentration: 200 uM; treatment time: 3 h
OTUD6B = molecular target: T1, OTUD6B (UniProt Q8N6M0)
T1 sequence (whole entry): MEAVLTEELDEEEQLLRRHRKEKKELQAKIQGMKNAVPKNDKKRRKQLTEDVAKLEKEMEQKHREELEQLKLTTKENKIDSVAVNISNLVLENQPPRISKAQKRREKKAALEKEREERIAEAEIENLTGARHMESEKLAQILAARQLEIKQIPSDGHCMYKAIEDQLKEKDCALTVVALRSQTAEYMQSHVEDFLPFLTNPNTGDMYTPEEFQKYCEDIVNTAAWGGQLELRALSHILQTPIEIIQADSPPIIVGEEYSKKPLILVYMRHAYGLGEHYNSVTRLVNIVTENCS
Outline: (§1)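 The table lists average log2 ratios of fragment over vehicle, from an unpaired t-test on global-median-normalised Spectronaut label-free quantities. Proteins with ≥2 unique peptides were used. Samples were HEK293T lysate (495 µg) treated in triplicate with fragment at 200 µM or vehicle for 3 h, then with Biotin-Ahx-Ub-VS (0.5 µM final) for 1 h, with labelled DUBs NeutrAvidin-enriched and run by diaPASEF LC-MS/MS.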

OTUD7B = molecular target: T2, OTUD7B (UniProt Q6GQQ9)
T2 sequence (whole entry): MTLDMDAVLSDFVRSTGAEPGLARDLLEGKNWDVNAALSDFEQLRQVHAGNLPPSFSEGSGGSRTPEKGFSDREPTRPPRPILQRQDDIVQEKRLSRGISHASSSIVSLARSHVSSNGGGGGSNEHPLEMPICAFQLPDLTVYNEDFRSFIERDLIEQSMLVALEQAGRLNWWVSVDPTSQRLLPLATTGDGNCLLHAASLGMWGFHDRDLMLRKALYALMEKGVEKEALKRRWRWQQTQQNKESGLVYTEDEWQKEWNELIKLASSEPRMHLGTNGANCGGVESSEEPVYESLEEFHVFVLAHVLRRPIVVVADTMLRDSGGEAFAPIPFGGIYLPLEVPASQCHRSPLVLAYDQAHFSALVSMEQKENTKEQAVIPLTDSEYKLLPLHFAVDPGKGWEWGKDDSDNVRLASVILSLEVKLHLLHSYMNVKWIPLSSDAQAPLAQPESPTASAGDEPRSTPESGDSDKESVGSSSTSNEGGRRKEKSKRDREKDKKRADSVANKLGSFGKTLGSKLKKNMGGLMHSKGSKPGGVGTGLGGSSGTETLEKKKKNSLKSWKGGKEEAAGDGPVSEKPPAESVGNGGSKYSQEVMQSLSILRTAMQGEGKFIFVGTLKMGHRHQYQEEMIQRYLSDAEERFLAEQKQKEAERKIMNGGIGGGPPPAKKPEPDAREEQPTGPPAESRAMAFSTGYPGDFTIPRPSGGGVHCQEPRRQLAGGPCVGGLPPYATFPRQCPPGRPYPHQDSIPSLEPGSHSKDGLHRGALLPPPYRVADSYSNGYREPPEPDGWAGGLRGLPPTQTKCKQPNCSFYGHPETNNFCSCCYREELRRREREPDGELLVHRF
Outline: as §1

PRPF8 = PRPF8 (UniProt Q6P2Q9)
Outline: as §1

PSMD7 = molecular target: T3, PSMD7 (UniProt P51665)
T3 sequence (whole entry): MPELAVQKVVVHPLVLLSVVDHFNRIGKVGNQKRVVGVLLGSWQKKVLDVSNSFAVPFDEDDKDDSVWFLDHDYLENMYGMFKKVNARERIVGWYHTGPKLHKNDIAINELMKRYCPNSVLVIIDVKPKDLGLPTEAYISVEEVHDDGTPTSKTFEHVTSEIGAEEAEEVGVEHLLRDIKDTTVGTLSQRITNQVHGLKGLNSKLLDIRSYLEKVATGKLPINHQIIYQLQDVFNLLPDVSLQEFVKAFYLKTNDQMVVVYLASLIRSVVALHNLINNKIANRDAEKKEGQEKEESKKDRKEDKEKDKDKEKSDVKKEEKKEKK
Outline: as §1

UCHL1 = UCHL1 (UniProt P09936)
Outline: as §1

UCHL3 = molecular target: T4, UCHL3 (UniProt P15374)
T4 sequence (whole entry): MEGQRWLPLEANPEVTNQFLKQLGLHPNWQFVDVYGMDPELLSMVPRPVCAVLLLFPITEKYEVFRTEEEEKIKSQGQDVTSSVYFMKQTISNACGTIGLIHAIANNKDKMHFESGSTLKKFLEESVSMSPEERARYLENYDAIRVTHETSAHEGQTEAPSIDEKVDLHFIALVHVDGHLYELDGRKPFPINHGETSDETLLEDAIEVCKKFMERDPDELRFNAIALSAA
Outline: as §1

UCHL5 = molecular target: T5, UCHL5 (UniProt Q9Y5K5)
T5 sequence (whole entry): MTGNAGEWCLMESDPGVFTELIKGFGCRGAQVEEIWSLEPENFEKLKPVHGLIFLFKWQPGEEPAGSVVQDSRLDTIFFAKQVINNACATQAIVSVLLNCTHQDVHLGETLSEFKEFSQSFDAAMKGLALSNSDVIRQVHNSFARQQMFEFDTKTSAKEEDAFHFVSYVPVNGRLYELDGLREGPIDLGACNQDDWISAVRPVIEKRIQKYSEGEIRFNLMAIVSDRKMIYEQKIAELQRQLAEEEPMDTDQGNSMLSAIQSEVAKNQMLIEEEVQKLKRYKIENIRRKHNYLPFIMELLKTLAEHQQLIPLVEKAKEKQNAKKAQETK
Outline: as §1

USP10 = USP10 (UniProt Q14694)
Outline: as §1

USP15 = molecular target: T6, USP15 (UniProt Q9Y4E8)
T6 sequence (whole entry): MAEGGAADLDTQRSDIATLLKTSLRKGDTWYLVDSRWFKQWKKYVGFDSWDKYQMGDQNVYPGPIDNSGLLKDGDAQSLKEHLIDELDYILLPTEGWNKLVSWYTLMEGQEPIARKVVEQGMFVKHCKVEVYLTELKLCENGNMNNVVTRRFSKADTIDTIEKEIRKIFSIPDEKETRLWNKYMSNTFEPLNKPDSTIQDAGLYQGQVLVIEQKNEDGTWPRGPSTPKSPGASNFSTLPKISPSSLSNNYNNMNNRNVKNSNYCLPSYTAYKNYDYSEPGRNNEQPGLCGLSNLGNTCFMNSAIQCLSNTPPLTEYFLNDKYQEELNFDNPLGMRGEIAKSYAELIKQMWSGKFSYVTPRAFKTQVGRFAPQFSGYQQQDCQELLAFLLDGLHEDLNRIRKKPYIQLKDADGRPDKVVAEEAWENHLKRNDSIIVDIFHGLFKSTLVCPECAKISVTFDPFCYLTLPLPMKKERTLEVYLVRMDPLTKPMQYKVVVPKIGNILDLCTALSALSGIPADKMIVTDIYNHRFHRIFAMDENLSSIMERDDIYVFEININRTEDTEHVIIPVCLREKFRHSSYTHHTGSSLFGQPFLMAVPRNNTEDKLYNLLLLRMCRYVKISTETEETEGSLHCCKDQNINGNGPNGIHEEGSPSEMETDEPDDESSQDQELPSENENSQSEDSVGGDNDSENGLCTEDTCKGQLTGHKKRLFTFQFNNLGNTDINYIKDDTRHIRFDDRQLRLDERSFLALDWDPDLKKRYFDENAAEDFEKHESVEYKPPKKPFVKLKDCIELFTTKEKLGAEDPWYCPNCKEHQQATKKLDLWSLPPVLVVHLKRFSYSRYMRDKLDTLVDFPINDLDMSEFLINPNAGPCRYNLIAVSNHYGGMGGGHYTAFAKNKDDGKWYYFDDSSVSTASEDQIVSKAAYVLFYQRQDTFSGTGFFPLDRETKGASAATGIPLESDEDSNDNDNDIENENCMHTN
Outline: as §1

USP16 = USP16 (UniProt Q9Y5T5)
Outline: as §1

Measured: log2 ratio of Biotin-Ahx-Ub-VS probe labelling

Sequence of USP16 (Q9Y5T5 whole entry, looked up): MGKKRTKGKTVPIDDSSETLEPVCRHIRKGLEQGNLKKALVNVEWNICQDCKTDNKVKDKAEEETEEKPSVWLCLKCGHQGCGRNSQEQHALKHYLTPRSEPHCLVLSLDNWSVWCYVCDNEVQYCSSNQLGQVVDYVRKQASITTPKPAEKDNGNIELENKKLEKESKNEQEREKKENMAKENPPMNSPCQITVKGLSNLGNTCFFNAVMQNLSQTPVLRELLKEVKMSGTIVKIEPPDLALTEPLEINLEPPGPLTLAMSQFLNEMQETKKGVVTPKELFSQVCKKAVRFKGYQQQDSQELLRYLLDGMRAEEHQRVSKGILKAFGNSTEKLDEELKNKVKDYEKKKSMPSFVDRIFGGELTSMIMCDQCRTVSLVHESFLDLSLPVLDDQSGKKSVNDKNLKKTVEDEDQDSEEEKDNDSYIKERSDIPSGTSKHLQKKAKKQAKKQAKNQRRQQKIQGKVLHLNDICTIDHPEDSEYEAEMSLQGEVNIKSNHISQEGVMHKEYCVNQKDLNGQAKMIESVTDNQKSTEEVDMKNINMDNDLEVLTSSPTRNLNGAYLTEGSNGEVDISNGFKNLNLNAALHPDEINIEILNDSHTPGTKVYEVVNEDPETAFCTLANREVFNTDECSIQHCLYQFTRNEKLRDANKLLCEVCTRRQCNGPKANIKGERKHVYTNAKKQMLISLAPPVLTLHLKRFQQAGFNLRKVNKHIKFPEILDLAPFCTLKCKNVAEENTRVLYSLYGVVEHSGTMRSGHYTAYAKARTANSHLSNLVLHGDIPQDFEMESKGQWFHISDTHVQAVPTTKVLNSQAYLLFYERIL
Sequence of UCHL1 (P09936 whole entry, looked up): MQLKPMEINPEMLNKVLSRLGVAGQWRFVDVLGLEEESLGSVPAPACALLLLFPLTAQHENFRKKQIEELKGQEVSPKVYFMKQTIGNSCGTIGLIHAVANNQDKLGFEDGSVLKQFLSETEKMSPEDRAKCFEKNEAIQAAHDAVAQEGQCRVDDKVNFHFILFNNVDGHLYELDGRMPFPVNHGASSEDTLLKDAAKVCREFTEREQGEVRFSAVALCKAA
Sequence of USP10 (Q14694 whole entry): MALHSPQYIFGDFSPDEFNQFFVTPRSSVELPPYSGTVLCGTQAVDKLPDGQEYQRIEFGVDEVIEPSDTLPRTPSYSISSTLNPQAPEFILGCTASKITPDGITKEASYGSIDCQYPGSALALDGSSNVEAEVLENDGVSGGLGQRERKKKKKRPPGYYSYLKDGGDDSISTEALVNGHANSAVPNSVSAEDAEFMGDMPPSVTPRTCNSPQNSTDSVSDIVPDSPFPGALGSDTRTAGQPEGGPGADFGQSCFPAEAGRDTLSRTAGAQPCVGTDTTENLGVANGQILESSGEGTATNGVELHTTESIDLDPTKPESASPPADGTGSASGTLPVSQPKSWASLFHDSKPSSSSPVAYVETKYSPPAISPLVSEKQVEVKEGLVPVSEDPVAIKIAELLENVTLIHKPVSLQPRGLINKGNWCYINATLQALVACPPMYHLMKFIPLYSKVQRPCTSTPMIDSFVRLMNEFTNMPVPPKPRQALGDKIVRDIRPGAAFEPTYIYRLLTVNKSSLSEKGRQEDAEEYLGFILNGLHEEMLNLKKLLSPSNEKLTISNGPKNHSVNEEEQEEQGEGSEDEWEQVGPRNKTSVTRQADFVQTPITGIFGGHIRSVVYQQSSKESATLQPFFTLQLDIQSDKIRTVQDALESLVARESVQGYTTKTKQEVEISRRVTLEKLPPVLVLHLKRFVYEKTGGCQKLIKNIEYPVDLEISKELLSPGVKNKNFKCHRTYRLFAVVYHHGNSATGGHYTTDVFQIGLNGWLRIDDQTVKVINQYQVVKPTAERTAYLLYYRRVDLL

Cc1noc(C)c1CNC(=O)CCl
inactive: OTUD6B -0.543 | PRPF8 -0.184 | PSMD7 -0.529 | UCHL3 -0.701 | UCHL5 -0.89 | USP10 -0.261 | USP15 -0.867 | USP16 -0.591
active: OTUD7B -1.46 | UCHL1 -2.12
